# Screening data from PubChem.
# Shown is part of a subset that was picked to be rich in hits.
# CD11b adhes inh: inhibitors of human CD11b/CD18 binding to fibrinogen; P05107+P11215; K562 CD11b/CD18 adhesion to fibrinogen, ATPlite luminescence; Mn2+ added to activate the integrin; inhibition, % at 10 µM; 0.54% of 93,000 active; AID 1497;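 active means primary inhibition of 50% or more at 10 µM, then 40% or more on retest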
# Cav3 T inh: inhibitors of human Cav3.2 T-type calcium channel; B-score at 10 µM; Cav3.2-expressing cells, Fluo-4 calcium fluorescence FDSS; hits give low values; O95180; AID 449739; 4% of 100,000 active;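 active means single-dose well whose peak fluorescence ratio is a statistical outlier from its plate by either plate-standardised score or position-corrected B-score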
# CD11b adhes enh: enhancers of human CD11b/CD18 binding to fibrinogen; P05107+P11215; K562 CD11b/CD18 adhesion to fibrinogen, ATPlite luminescence; activation, % at 10 µM; 0.07% of 93,000 active; AID 1499;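 active means 10 µM primary screen giving 50% or more activity, confirmed by 40% or more on retest at that dose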
# E coli WT exp: E. coli BW25113 growth inhibition, expanded screen; growth inhibition, % at 100 µM; 0.15% of 98,000 active; OD600 absorbance;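 active means growth inhibition above about 50% at one test dose, limit read from the data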;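 further: growth measured after 20 h incubation at 37 °C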
# Hits are given with their value; - = inactive; . = not tested or not shown.
SMILES,CD11b adhes inh,Cav3 T inh,CD11b adhes enh,E coli WT exp
COc1ccc(-n2ncc(S(=O)(=O)c3ccccc3)c2-c2ccc(Cl)cc2)cc1,-,-6.7,-,-
COC(=O)Cn1c(=NC(=O)CSC(C)=O)sc2ccccc21,-,-6.2,-,-
CC(C)NC(=O)CCCOc1ccc(Cl)cc1Cl,-,-,-,-
CN1CCN(c2ccc(Cl)cc2NC(=O)c2cccc(S(=O)(=O)N(C)C)c2)CC1,-,-,-,-
CC(C)c1ccc(NC(=O)C(c2ccccc2)N(C)C(=O)CCc2c[nH]c3ccccc23)cc1 (centres undefined),.,-,.,.
Cc1cc(C(=O)NCCN2CCN(c3cccc(Cl)c3)CC2)n(-c2ccccc2)n1,-,-,-,-
COc1ccc(NC(=O)C2CCN(c3nc(C)cc(C)n3)CC2)cc1,.,-,.,.
COc1ccccc1-c1cc(C(=O)N/N=C/C=C/c2ccccc2[N+](=O)[O-])c2ccccc2n1,-,-4.1,-,-
CCOc1ccc2nnc(-c3ccc(Br)cc3)n2n1,.,-,.,.
Cc1ccc(C(=O)c2coc3ccc(O)c(Cl)c23)cc1,-,-5.2,-,-
CC(Sc1nc(-c2ccccc2)cs1)C(=O)Nc1ccc(Cl)cn1 (centres undefined),-,.,-,.
CCOC(=O)C1CCN(Cc2cnc(Oc3ccc(C(C)(C)C)cc3)s2)CC1,.,-,.,-
CC1(c2nnc(-c3ccc(F)cc3)o2)CC(c2ccncc2)=NO1 (centres undefined),.,-,.,.
Cc1ccc(C)n1-n1c(C)nc2sc3c(c2c1=O)CCCCC3,-,-5.59,-,-
CCc1ccc(NC(=O)CSc2nnc(Cc3cccn3C)n2-c2ccc(OC)cc2)cc1,-,-5.4,-,-
CN1CCc2c(n(CC(O)CN3C(=O)c4ccccc4S3(=O)=O)c3ccccc23)C1=O (centres undefined),.,-,.,-
COc1ccc(N(CC(=O)Nc2cccc(SC)c2)S(C)(=O)=O)cc1Cl,-,-5.9,-,-
CCO[C@H]1OC(C(=O)NC2CC2)=C[C@@H](c2coc3ccccc3c2=O)[C@@H]1CCCO,.,-,.,.
Cc1ccc(CO/N=C\Cc2snc(Sc3ncc(C(F)(F)F)cc3Cl)c2C#N)cc1,-,-,-,-
Cc1cccc(NC(=O)c2ccc(C3SCC(=O)N3CCc3ccccc3)cc2)c1C (centres undefined),-,-4.5,-,-
Cc1cccc(-c2nnc(SCc3nc4ccccc4[nH]3)n2Cc2ccco2)c1,-,-4.8,-,-
CCO[C@H]1OC(C(=O)NCc2ccccc2)=C[C@@H](c2ccccc2)[C@@H]1CCCO,.,-,.,.
COc1ccc(N(Cc2ccccc2)C(=O)CSc2nnc(Cn3nnc4ccccc43)o2)cc1,-,-5.81,-,-
CC(C)OCCCNC(=O)c1c(N)n(/N=C/c2cccs2)c2nc3ccccc3nc12,-,.,149,-
CCOC(=O)CN1C(=O)C(Sc2n[nH]c(-c3ccc(C)cc3)n2)CCc2ccccc21 (centres undefined),.,-3.5,.,-
SMILES,CD11b adhes inh,Cav3 T inh,CD11b adhes enh,E coli WT exp
N[C@@H](CO)c1nnc([C@H](CC(=O)O)NC(=O)C2CCNCC2)o1,.,-,.,.
O=S(=O)(NCCOCC(F)(F)F)c1ccc2oc3ccccc3c2c1,.,-4.32,.,-
O=[N+]([O-])c1cc([N+](=O)[O-])c2cccnc2c1Oc1ccccc1O,90,.,-,.
Nc1ccccc1-c1nnn(CC(=O)N2CCCc3ccccc32)n1,.,-,.,.
Cc1cc(/C=N/NC(=O)c2cccc([N+](=O)[O-])c2)c(C)n1-c1ccc(Cl)cc1Cl,-,-6.4,-,-
CC(C(=O)O)c1cccc(C(=O)c2ccccc2)c1 (centres undefined),-,.,-,-
Cc1cc(OCC(=O)Nc2ccncc2)c(C)cc1Br,98.0,-,-,-
Cc1cc(C)c(C2=CC(c3ccccc3)n3ncnc3N2)cc1C (centres undefined),.,-,.,.
Cn1c(Cc2cccc3ccccc23)nnc1SCc1ccc([N+](=O)[O-])cc1,-,.,-,.
Cc1nc(N)c2c(Cc3cccc4ccccc34)nn(C(C)(C)C)c2n1,.,-,.,.
Cc1ccc(NC(=O)c2cc(S(=O)(=O)N3CCOCC3)ccc2F)c(C)c1,-,-,-,-
Nc1ccc(Oc2ccc3nc(-c4ccccc4)c(-c4ccc([N+](=O)[O-])cc4)nc3c2)cc1,.,-,.,-
CC(CCc1ccccc1)NC(=O)CN1CCN(Cc2ccccc2)C1=O (centres undefined),-,-,-,-
O=C(N1CCN(c2cccc(Cl)c2)CC1)C1(c2cccs2)CCOCC1,-,.,-,.
Cc1ccc(S(=O)(=O)NNc2nc3ccccc3nc2C(F)(F)F)cc1,-,-3.4,-,-
CCc1cc2cc3c(cc2nc1SCC(=O)N1CCN(C(=O)c2ccco2)CC1)OCO3,-,-,-,-
CN(C(=O)COC(=O)c1ccccc1Nc1ccccc1)C1CCS(=O)(=O)C1 (centres undefined),-,-,-,-
Cc1cccc(-n2c(C)cc(/C=N/NC(=O)c3cccc([N+](=O)[O-])c3C)c2C)c1,-,-3.7,-,-
